Among the data in PMC4081100, “A DNA-binding-site landscape and regulatory network analysis for NAC transcription factors in Arabidopsis thaliana” are binding signal values, retold here.

Common to all, as to experiment: universal protein binding microarray (PBM); transcription factors of Arabidopsis thaliana; high values mean tight binding
The target in one assay is T1, GST-ANAC092(1-176) (Arabidopsis thaliana, UniProt Q9FKA0 1-176).
T1 sequence: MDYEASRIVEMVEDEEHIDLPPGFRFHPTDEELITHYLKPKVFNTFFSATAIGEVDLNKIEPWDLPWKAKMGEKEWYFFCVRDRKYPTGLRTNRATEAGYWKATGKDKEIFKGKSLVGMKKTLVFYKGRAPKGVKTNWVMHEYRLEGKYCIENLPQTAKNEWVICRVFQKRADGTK
The note with it: protein: recombinant; tags: GST; chain copies: 2; dsDNA, one strand shown. In outline:
(§1)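 Binding is expressed as the normalised enrichment score (E-score). Proteins carrying a GST tag, whether NAC-domain, full-length or DNA-binding-domain forms, were induced in cells, and zinc acetate was added for zinc-finger proteins. After purification on glutathione–Sepharose 4B and quantification by A280 or anti-GST western blot, each was applied in duplicate at 200 to 500 nM final to custom all-10-mer Agilent 4 × 180K arrays made double-stranded by primer extension. Gapped and ungapped 8-mers were scored.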

Another assay deals with GST-NTL6(1-168) (Arabidopsis thaliana, UniProt Q9SCK6 1-168). The note with it: protein: recombinant; tags: GST; chain copies: 2; dsDNA, one strand shown. In short, it runs like this:
as §1

The next assay concerns the target T2, GST-ANAC019 NAC domain (Arabidopsis thaliana, UniProt Q9C932 14-162).
T2 sequence: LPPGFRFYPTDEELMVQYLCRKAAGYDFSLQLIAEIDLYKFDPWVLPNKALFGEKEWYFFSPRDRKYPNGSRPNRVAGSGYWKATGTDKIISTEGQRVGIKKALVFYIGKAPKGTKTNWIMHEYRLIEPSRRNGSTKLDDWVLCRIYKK
The note with it: protein: recombinant; tags: GST; chain copies: 2; dsDNA, one strand shown. In short, it runs like this:
as §1

Another assay addresses T3, GST-ANAC055(1-171) (Arabidopsis thaliana, UniProt Q9LDY8 1-171).
T3 sequence: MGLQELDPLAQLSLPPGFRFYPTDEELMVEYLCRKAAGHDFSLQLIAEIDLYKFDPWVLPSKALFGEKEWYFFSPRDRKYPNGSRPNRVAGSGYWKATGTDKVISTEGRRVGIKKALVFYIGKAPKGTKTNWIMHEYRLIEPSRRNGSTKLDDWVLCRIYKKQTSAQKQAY
The note with it: protein: recombinant; tags: GST; chain copies: 2; dsDNA, one strand shown. In outline:
as §1

In the next assay the target is T4, GST-ATAF1 NAC domain (Arabidopsis thaliana, UniProt Q39013 7-158).
T4 sequence: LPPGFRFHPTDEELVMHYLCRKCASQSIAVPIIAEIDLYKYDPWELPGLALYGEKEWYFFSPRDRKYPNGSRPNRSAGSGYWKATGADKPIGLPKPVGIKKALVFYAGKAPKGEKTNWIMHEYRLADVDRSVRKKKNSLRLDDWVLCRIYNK
The note with it: protein: recombinant; tags: GST; chain copies: 2; dsDNA, one strand shown. In outline:
as §1

For assay [1], the target named is T5, GST-ANAC092(1-285) full length (Arabidopsis thaliana, UniProt Q9FKA0 1-285).
T5 sequence: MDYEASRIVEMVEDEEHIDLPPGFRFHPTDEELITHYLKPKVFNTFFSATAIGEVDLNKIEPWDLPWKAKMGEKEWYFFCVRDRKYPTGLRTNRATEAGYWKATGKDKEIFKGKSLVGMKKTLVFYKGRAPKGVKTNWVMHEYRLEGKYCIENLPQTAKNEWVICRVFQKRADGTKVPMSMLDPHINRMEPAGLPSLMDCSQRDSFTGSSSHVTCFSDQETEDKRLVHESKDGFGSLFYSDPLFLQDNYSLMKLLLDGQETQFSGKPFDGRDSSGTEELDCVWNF
The note with it: protein: recombinant; tags: GST; chain copies: 2; dsDNA, one strand shown. In short, it runs like this:
as §1

In a further assay the target is T6, GST-NST2(1-184) (Arabidopsis thaliana, UniProt Q9M274 1-184).
T6 sequence: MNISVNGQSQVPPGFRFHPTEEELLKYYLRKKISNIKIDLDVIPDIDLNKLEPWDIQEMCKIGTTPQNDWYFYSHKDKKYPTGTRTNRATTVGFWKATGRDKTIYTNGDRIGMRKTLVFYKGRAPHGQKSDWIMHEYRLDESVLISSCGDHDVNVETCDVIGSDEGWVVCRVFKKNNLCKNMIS
The note with it: protein: recombinant; tags: GST; chain copies: 2; dsDNA, one strand shown. In short, it runs like this:
as §1

Another assay has as its target T7, GST-NTL8 NAC domain (Arabidopsis thaliana, UniProt Q9XIN7 14-156).
T7 sequence: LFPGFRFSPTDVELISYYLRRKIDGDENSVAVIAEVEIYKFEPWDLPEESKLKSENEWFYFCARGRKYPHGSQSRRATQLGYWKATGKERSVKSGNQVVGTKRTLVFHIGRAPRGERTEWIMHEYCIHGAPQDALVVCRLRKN
The note with it: protein: recombinant; tags: GST; chain copies: 2; dsDNA, one strand shown. In outline:
as §1

The next assay addresses T8, GST-SND1(1-203) (Arabidopsis thaliana, UniProt Q9LPI7 1-203).
T8 sequence: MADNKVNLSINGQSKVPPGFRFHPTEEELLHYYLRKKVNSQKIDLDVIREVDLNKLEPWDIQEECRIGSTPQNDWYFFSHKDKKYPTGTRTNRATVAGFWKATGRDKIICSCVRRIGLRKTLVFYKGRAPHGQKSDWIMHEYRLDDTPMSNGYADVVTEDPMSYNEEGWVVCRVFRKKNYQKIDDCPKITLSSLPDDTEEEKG
The note with it: protein: recombinant; tags: GST; chain copies: 2; dsDNA, one strand shown. In short, it runs like this:
as §1

For a further assay, the target named is T9, GST-VND3 NAC domain (Arabidopsis thaliana, UniProt Q9FH59 12-162).
T9 sequence: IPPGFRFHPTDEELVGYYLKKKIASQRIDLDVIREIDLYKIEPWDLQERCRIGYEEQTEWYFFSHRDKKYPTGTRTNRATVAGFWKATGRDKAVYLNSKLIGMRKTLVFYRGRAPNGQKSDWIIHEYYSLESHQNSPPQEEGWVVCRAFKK
The note with it: protein: recombinant; tags: GST; chain copies: 2; dsDNA, one strand shown. In short, it runs like this: as §1

The target in another assay is T10, GST-VND7 NAC domain (Arabidopsis thaliana, UniProt Q9C8W9 9-158).
T10 sequence: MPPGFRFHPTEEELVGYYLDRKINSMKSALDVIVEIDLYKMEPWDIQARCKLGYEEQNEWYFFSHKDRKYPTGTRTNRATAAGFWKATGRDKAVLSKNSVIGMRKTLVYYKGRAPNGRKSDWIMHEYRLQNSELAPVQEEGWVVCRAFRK
The note with it: protein: recombinant; tags: GST; chain copies: 2; dsDNA, one strand shown. In outline: as §1

The next assay addresses GST-WRKY1(266-371) (Arabidopsis thaliana, UniProt Q9SI37 266-371). The note with it: protein: recombinant; tags: GST; dsDNA, one strand shown. In short, it runs like this:
as §1

The target of the next assay is T11, GST-NAP(1-166) (Arabidopsis thaliana, UniProt O49255 1-166).
T11 sequence: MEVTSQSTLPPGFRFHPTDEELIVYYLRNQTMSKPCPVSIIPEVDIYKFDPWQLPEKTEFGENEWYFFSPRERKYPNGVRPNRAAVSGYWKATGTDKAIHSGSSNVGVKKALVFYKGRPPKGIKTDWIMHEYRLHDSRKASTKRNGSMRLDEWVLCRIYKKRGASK
The note with it: protein: recombinant; tags: GST; chain copies: 2; dsDNA, one strand shown. In outline:
as §1

Sequence of GST-NTL6(1-168) (Q9SCK6 1-168): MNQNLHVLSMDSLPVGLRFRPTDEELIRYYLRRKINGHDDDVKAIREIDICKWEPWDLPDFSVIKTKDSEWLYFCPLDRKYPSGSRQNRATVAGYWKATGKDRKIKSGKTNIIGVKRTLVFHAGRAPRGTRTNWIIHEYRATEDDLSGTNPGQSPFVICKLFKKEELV
Sequence of GST-WRKY1(266-371) (Q9SI37 266-371): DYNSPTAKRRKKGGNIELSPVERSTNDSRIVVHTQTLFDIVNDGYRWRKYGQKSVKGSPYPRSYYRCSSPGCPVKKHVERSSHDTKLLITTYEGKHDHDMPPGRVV

As for GAAAGGAA, the binding signal in the assay with GST-ANAC092(1-176) turned out to be 0.21 E-score; in the assay with GST-NTL6(1-168), 0.32 E-score; in the assay with GST-ANAC019 NAC domain it was 0.134 E-score; with GST-ANAC055(1-171), 0.168 E-score; with GST-ATAF1 NAC domain, 0.188 E-score; in assay [1] it was 0.2 E-score. The binding signal in the assay with GST-NST2(1-184) is 0.228 E-score; in the assay with GST-NTL8 NAC domain, 0.422 E-score; with GST-SND1(1-203), 0.234 E-score; with GST-VND3 NAC domain it was 0.209 E-score; with GST-VND7 NAC domain, 0.231 E-score; in the assay with GST-WRKY1(266-371), 0.0968 E-score.

Consider AACACGTC, for which the binding signal with GST-ANAC092(1-176) was determined as 0.397 E-score; with GST-ANAC019 NAC domain, 0.33 E-score; with GST-ANAC055(1-171), 0.325 E-score; with GST-ATAF1 NAC domain, 0.316 E-score; in assay [1] it was 0.428 E-score; with GST-NAP(1-166), 0.262 E-score. In addition, the binding signal with GST-NST2(1-184) was 0.0538 E-score; in the assay with GST-SND1(1-203), 0.12 E-score; with GST-VND3 NAC domain, 0.343 E-score; with GST-VND7 NAC domain it was 0.312 E-score; with GST-WRKY1(266-371), 0.131 E-score.

As to CGTGGTCA, the binding signal amounted to 0.128 E-score with GST-ANAC092(1-176); 0.189 E-score with GST-ANAC019 NAC domain; 0.0851 E-score in the assay with GST-ANAC055(1-171); 0.0537 E-score with GST-ATAF1 NAC domain; 0.195 E-score in assay [1]; 0.0883 E-score in the assay with GST-SND1(1-203). Further, the binding signal with GST-VND3 NAC domain stood at 0.164 E-score; in the assay with GST-VND7 NAC domain, 0.128 E-score; with GST-WRKY1(266-371), 0.431 E-score.

CTTTCTTC: the binding signal with GST-ANAC092(1-176) came out at 0.137 E-score; with GST-NTL6(1-168), 0.295 E-score; with GST-ATAF1 NAC domain, 0.117 E-score; in assay [1] it was 0.21 E-score; in the assay with GST-NAP(1-166), 0.0839 E-score; in the assay with GST-NST2(1-184) it was 0.0636 E-score. Also, the binding signal is 0.41 E-score with GST-NTL8 NAC domain; 0.181 E-score in the assay with GST-SND1(1-203); 0.074 E-score with GST-VND3 NAC domain; 0.0647 E-score with GST-VND7 NAC domain; 0.156 E-score with GST-WRKY1(266-371).

Regarding GTCACGCA, the binding signal in the assay with GST-ANAC092(1-176) stood at 0.319 E-score; with GST-ANAC019 NAC domain it was 0.307 E-score; with GST-ANAC055(1-171), 0.236 E-score; in the assay with GST-ATAF1 NAC domain it was 0.193 E-score; in assay [1] it was 0.4 E-score; in the assay with GST-NAP(1-166) it was 0.197 E-score. In addition, the binding signal in the assay with GST-NST2(1-184) is 0.119 E-score; with GST-SND1(1-203), 0.257 E-score; with GST-VND3 NAC domain it was 0.167 E-score; in the assay with GST-VND7 NAC domain, 0.252 E-score; with GST-WRKY1(266-371) it was 0.228 E-score.

With AAGTCTAC, the binding signal with GST-ANAC092(1-176) stood at 0.0876 E-score; in the assay with GST-NTL6(1-168), 0.202 E-score; with GST-ANAC055(1-171) it was 0.158 E-score; with GST-ATAF1 NAC domain, 0.0826 E-score; with GST-NST2(1-184), 0.103 E-score; with GST-SND1(1-203), 0.0865 E-score. Also, the binding signal came to 0.0561 E-score in the assay with GST-VND3 NAC domain, 0.0651 E-score with GST-VND7 NAC domain and 0.412 E-score in the assay with GST-WRKY1(266-371).

In the case of GTAAGTAA, the binding signal was 0.246 E-score in the assay with GST-ANAC092(1-176); 0.474 E-score with GST-NTL6(1-168); 0.0906 E-score with GST-ANAC019 NAC domain; 0.199 E-score in the assay with GST-ANAC055(1-171); 0.245 E-score with GST-ATAF1 NAC domain; 0.334 E-score in assay [1]. Also, the binding signal with GST-NST2(1-184) stood at 0.239 E-score; with GST-NTL8 NAC domain, 0.195 E-score; with GST-SND1(1-203), 0.307 E-score; in the assay with GST-VND3 NAC domain it was 0.279 E-score; in the assay with GST-VND7 NAC domain, 0.186 E-score; with GST-WRKY1(266-371) it was 0.122 E-score.
